From PubChem BioAssay
VP16 counter = VP16 counterscreen qHTS for inhibitors of ROR gamma transcriptional activity; Drosophila S2 Gal4-VP16 UAS-luciferase, luminescence, 20 h; Potency, µM (series often up to 53.6 µM), hits mostly inhibitors; 310,000 tested, 3.5% active;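 also: Gal4-VP16 expression switched on by copper sulfate through the metallothionein promoter; nearly all actives have a fitted effect of over 50% in size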
RORgamma inh = qHTS for inhibitors of ROR gamma transcriptional activity; Drosophila S2 Gal4-RORgamma UAS-luciferase reporter, 20 h; AID 2551, 2010; 310,000 tested, 5.4% active; Potency, µM (titrated, usually from 53.6 µM), most hits filed as inhibitors; also: nearly all actives have a fitted effect of over 60% in size
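Compounds are pin-transferred onto Drosophila Schneider cells expressing a copper-inducible Gal4–ROR gamma transactivation domain fusion. After 1 hr, copper sulfate is added to 700 uM final; luciferase is read 20 hr later.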
p53 reactivator = qHTS assay for re-activators of p53 using a Luc reporter. Potency, µM (doses to about 92.2 µM), hits mostly activators. H1299 p53-A138V BP100-luciferase reporter, luminescence, 24 h. 320,000 tested, 0.063% active; also: nearly all actives have a fitted effect of over 45% in size
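H1299 (p53-null), stable ts p53-A138V + BP100-Luc; 1000 cells/well, Opti-MEM/10% FBS; cpd 4 pt, 1:5; 24 h, 37 deg C, 5% CO2; detection reagent 10 min RT; luminescence.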
CtBP-E1A inh = qHTS Assay for Inhibitors of the CtBP/E1A Interaction; CtBP / adenovirus E1A interaction (AlphaScreen); AlphaScreen GST-E1A/His-CtBP binding, 1536-well; hits give low values; 340,000 tested, 0.49% active; activity change, % (test concentration not listed); in the data active = activity change below about -65%; inconclusive = mostly about -30% to -63%
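Homogeneous bead-based format: GST-tagged E1A captured on glutathione donor beads, His-tagged CtBP on nickel acceptor beads; compounds precede bead addition by 2 h at 37 °C.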
Six1-Eya2 blk = qHTS Assay for Inhibitors of the Six1/Eya2 Interaction; Homeobox protein SIX1 (Homo sapiens) + Protein phosphatase EYA2 (Homo sapiens), …; AlphaScreen GST-Six1/His-Eya2 binding, biochemical; hits give low values; 360,000 tested, 0.56% active; activity change, % (test concentration not listed); AID 651725, 2012; in the data active = activity change below about -65%; inconclusive = mostly about -30% to -63%
Target sequence (O00167 whole entry, looked up): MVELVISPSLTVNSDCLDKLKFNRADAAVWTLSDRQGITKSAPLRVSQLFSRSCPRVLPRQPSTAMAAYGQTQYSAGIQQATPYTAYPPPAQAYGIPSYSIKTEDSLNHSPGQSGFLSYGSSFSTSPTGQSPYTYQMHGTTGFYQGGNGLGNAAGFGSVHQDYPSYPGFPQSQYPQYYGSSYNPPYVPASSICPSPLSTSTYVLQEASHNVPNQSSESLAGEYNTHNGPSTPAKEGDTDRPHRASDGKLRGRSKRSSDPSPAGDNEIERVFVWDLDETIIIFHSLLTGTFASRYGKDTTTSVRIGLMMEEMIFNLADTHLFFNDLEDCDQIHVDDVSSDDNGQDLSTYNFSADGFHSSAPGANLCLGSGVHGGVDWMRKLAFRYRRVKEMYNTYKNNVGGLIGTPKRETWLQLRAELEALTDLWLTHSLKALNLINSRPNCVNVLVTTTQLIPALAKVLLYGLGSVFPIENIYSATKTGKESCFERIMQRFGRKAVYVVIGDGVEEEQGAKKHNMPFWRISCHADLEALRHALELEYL
Target sequence (Q15475 whole entry, looked up): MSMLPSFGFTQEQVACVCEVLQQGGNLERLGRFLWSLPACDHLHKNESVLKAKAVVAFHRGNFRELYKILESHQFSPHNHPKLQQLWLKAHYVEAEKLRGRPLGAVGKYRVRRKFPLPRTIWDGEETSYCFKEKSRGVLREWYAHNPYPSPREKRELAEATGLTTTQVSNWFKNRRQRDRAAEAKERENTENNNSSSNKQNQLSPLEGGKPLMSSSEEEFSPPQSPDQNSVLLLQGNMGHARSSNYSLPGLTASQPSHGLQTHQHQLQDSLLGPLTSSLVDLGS
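GST-Six1 + His-Eya2 (5X stock: 250/500 nM); Tris pH 8.0, 300 mM NaCl, 0.05% BSA, 0.02% Tween 20; GSH donor/Ni acceptor beads; 1 h 37 °C dark; AlphaScreen readout.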
Numbers stand for hits; - = inactive; ? = inconclusive; . = no result given; [ ] = another dose, or the depositor's remark. Sampled rows, rich in hits. Any-hit rate of the full collection: about 5.4%. Unless noted, calls follow the shape of the dose curve; as a rule, active = well fitted curve in the direction sought with a large enough effect; inconclusive = small, poorly fitted or top-dose-only effect, or another doubt; inactive = no such curve, though single readings can be large; an effect the other way counts as inactive or inconclusive.

SMILES	VP16 counter	RORgamma inh	p53 reactivator	CtBP-E1A inh	Six1-Eya2 blk
CCCS(=O)(=O)NC(=O)C1(C)CCN(C(=O)c2cc(C)nn2C(C)(C)C)C1 (configuration not stated)	.	.	.	-	-
Cc1cc(/C=N/n2cnnc2)c(C)n1-c1ccc(OCc2ccc(Cl)cc2Cl)cc1	11µM	-	-	-	-
Cc1c(N/N=C(\C#N)C(=O)c2ccccc2)c(=O)n(-c2ccccc2)n1C	?	15.8µM	?	?	-86.3
COc1ccc2nc(/C=N/NC(=O)[C@H](CCSC)NC(=O)OC(C)(C)C)ccc2c1	-	-	-	-	-
COc1ccc(OC)c(S(=O)(=O)Nc2cc(OC)c(Cl)cc2OC)c1	-	-	.	-	-
CN(C)CCCN(C(=O)c1ccc(S(=O)(=O)N2CCc3ccccc3C2)cc1)c1nc2c(F)cccc2s1	-	4.5µM	-	-	-
Cc1ccc(/C=C/S(=O)(=O)NCCC(=O)NCc2ccc(F)cc2)cc1	.	.	-	.	-
CCn1c(SCC(=O)Nc2ncc(C(F)(F)F)cc2Cl)nnc1-c1ccccc1	?	-	-	.	-
CCc1ccc(S(=O)(=O)NC(=S)NC2CCCCC2)cc1	5.6µM	3.5µM	-	-	-
CC(NC(=O)c1ccc2ccccc2n1)c1ccc(Br)cc1 (configuration not stated)	-	-	-	-	-
CC(C)(C)C(=O)c1c(N)[nH]c(C(=O)c2ccccc2)c1-c1ccccc1Br	.	.	.	-	-
CCCNC(=O)c1cc(C2CCCCN2C(=O)c2ccc(NC(C)=O)cc2)on1 (configuration not stated)	.	.	.	-	-
Cc1ccc(O)c(N=Cc2cc(Cc3ccccc3)cc([N+](=O)[O-])c2O)c1	-[10 µM]	12.6µM	-	-	-
Nc1nc2ccc(C(=O)NCCOC(=O)C3CCCCC3)cc2s1	-	-	-	.	-77
O=[N+]([O-])c1cc2c(cc1/C=N/NS(=O)(=O)c1ccc(Br)cc1)OCO2	-	-	-	.	-
Cc1c(Cl)cccc1NC(=S)NCCC(c1ccccc1)c1ccccc1	1.26µM	0.631µM	-	-	-
CCNC(=S)N(CCc1c(C)[nH]c2ccc(C)cc12)Cc1cccs1	?	7.1µM	-	-	-
Cc1cccc(/C(N)=N/OC(=O)c2ccc(Cl)cc2Cl)c1	20µM	2µM	?	-	-
N#C/C(=C(/O)c1ccc(Cl)c([N+](=O)[O-])c1)c1nc2ccccc2[nH]1	?	13µM	-	-	-
Cc1cnc(C(=O)Nc2cccc3ncccc23)cn1	-	-	-	-	-
CN1CCN(c2nc(-c3ccco3)cc(C(F)(F)F)n2)CC1	-	-	-	-	-
CC(C)(C)NC(=S)NC1CC1	?	12.6µM	-	-	-
CCCNC(=O)C1(C)CCCN(C(=O)c2ccc3ccccc3c2)C1 (configuration not stated)	.	.	.	-	-
CCCCCCc1ccc(C(=O)CCN(C)C)cc1	-	.	.	.	.
CC(C)(C)C(=O)COC(=O)CNC(=O)c1ccc(Oc2ccccc2)cc1	-	-	-	-	-
SMILES	VP16 counter	RORgamma inh	p53 reactivator	CtBP-E1A inh	Six1-Eya2 blk
CCC(=O)Nc1ccccc1C(=O)OCC(=O)c1ccc2ccccc2c1	-	?	-	-	-
O=C(NC1CCCCC1)c1cc(S(=O)(=O)N2CCCC2)ccc1Cl	-	-	-	-	-
CCNc1ncc2nc(-c3cccc(C#N)c3)c(=O)n(C)c2n1	-	-	.	.	.
COc1ccc(O[C@H]2C=C[C@@H](c3ccccc3)O[C@H]2COC(=O)CC/C(C)=N\O[C@@H](C)CN2CCCCc3nc(C)c(C)cc32)cc1	-[10 µM]	-[10 µM]	.	.	.
CN(C)CCOC(=O)C12CC3CC(C1)CC(C(=O)OCCN(C)C)(C3)C2	-	-	-	-	-
Clc1ccc(-c2csc(N3CCSCC3)n2)cc1	-	-	?	-	-
CC(C)n1c(-c2ccc(C(C)(C)C)cc2)n[nH]c1=S	10µM	4.5µM	-	-	-
N#CCCN(C(=O)COC(=O)C1CCN(S(=O)(=O)c2ccccc2C(F)(F)F)CC1)c1ccccc1	.	.	.	-	-
CC(C)c1ccccc1NC(=S)NC1CCCCC1	10µM	0.45µM	-	-	-
Cc1ccccc1C(=O)Nc1cc(S(=O)(=O)N2CCCCC2)ccc1N1CCN(C)CC1	-	-	-	-	-
CCOc1c(Cl)cc(CNCC(O)c2ccccc2)cc1OC (configuration not stated)	?	7.08µM	-	-	-
COc1ccc(N2C(=O)/C(=C\c3ccco3)N=C2SCC(=O)N(C(C)C)C(C)C)cc1Cl	10µM	?	-	-	-
COc1ccccc1/C=C/C(=O)Nc1ccc2c(c1)OCCO2	-	1.6µM	?	-	-
O=C(COC(=O)/C=C/c1cccc(C(F)(F)F)c1)NC(=O)NCc1ccco1	.	.	-	-	-
O=c1c(O)c(-c2ccccc2)oc2ccccc12	7.08µM	3.98µM	.	-	-
C/C(=N\N=C1/NC(=O)C(C)S1)c1ccco1 (configuration not stated)	-	11µM	-	-	-
Cc1ncc(CO)c(/C=N/NC(=O)c2ccccc2Br)c1O	18µM	10µM	-	-83	-90
Cc1nc(-c2ccccn2)nc(SCC(=O)c2ccc(F)cc2)c1Cl	?	3.5µM	-	-	-
O=C(O)c1cccc(NC(=S)N/N=C/c2ccccc2OCc2ccc(Br)cc2)c1	-	13µM	-	-	-
O=C(COc1ccc2oc(-c3ccccc3)cc(=O)c2c1)Nc1ccccc1	?	12.6µM	-	-	-
O=C(NC(=S)Nc1nc2ccc(F)cc2s1)c1ccco1	1.78µM	0.794µM	-	-	-
O=C(NCCN1CCCC1)C(c1ccccc1)c1ccccc1	-	-	.	-	-
Cc1ccc2sc(NC(=O)CSc3nc(C)cc(C)c3C#N)nc2c1	?	0.71µM	-	-	-
O=C(CCn1c(=O)c2ccccc2n(CC(=O)NCCC2=CCCCC2)c1=O)NCc1ccco1	-	-	-	-	-
Cc1cc(C)c(NC(=S)NCCCSC2CCCCC2)c(C)c1	?	2µM	-	-	-
SMILES	VP16 counter	RORgamma inh	p53 reactivator	CtBP-E1A inh	Six1-Eya2 blk
Cc1ccc(NC(=O)CSc2nnc(-c3ccccc3Br)o2)cc1C	-	-	-	-	-
Cc1nnc(SCC(=O)Nc2sccc2C(N)=O)n1Cc1ccccc1	-	4.5µM	-	-	-
CC(=O)c1sc(NC(=O)C2COc3ccccc3O2)nc1C (configuration not stated)	10µM	7.1µM	?	-	-
COc1ccc(N2CCC(CNC(=S)Nc3cccc(C)c3)C2)cc1 (configuration not stated)	5µM	4µM	-	?	?
COc1ccc(N2CCN(CCNC(=O)c3ccc4c(c3)[nH]c(=S)n3c5ccccc5nc43)CC2)cc1	3.5µM	6.3µM	-	-	-
Cc1ccccc1NC(=S)N/N=C/C(C)c1ccccc1 (configuration not stated)	8.91µM	1.78µM	-	-	-
Cc1ccnc(NC(=O)c2ccccc2NC(=O)c2ccc(Cl)cc2Cl)c1	12.6µM	?	-	.	-
CC(=O)OC1CCC23CC1(C)CCC2C(C)(C)CC3OC(C)=O (configuration not stated)	-	-	.	.	.
